Assay outcomes from PubChem BioAssay.
An excerpt weighted towards active compounds, which were near 6.5% of everything screened.
A340 absorber = absorbance at 340 nm; fold change at 10 µM; compound absorbance at 340 nm, fold over control; 65,000 tested, under 10 active;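 active means at 10 µM dose, initial 340 nm absorbance at least 2 fold that of control wells; inactive means change under 2 fold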;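 further: initial absorbance extrapolated from kinetic A340 decline of NADH oxidation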
NADH coupling = inhibitors of enzymes used to reach an NAD/NADH endpoint; coupled PK/LDH NADH assays, four targets; IC50, µM (series often up to 10 µM), inactives show top-dose inhibition; 0.02% of 65,000 active; AID 774;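 active means single-dose screening hits from any of four coupled enzyme assays that gave an IC50 when retested across doses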;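 further: the DPM-DC format reads NADH fluorescence rather than 340 nm absorbance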
Fluor 339 460 = intrinsic fluorescence of library compounds, ex339/em460 – biochemical, MLSMR library, data from DPM-DC assay, artefact control, profiling panel; fluorescence fold increase at 10 µM; 5.5% of 65,000 active; compound autofluorescence, ex339/em460 nm, NADH buffer; stronger effect = higher value; 1 = no-compound wells, NADH background;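 active means at 10 µM, mean starting fluorescence two-fold or more over control wells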;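 further: signal is the first read of a kinetic run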
Spn PMK inh = blocks S. pneumoniae phosphomevalonate kinase; purified PMK, PK/LDH-coupled NADH absorbance 340 nm; inhibition, % at 10 µM; 0.49% of 65,000 active;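 active means top-ranked compounds by inhibition in the single 10 µM screen, taking a fixed number of the strongest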;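 further: 0% = full reaction with DMSO carrier and 100% = background rate without enzyme reaction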
Spn MK inh = inhibitors of Streptococcus pneumoniae mevalonate kinase. purified MK, PK/LDH-coupled NADH absorbance 340 nm. inhibition, % at 10 µM. 0.48% of 65,000 active;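 active means ranked among the strongest by inhibition in the single 10 µM screen, a fixed top-ranked set picked for dose follow-up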
DPM-DC inhibit = blocks S. pneumoniae diphosphomevalonate decarboxylase; purified DPM-DC, PK/LDH coupled NADH fluorescence; calls only at 10 µM; 0.49% of 65,000 active;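 active means the 320 compounds with the highest percent inhibition in the single-dose primary screen, excluding strongly autofluorescent ones, cut at about 32% in these data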;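 further: kinetic rate of NADH fluorescence loss reporting ADP formed by the decarboxylase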
* = called active by the depositor; i = inactive; / = not tested or not shown.

SMILES | A340 absorber | NADH coupling | Fluor 339 460 | Spn PMK inh | Spn MK inh | DPM-DC inhibit
COc1cc2c(cc1NC(=O)CSCC(=O)O)oc1ccccc12 | 1.11 | 4.0% | 1.12 | 1.0 | 11.0 | i
Cc1oc2cc(OCC(=O)O)ccc2c(=O)c1Oc1ccccc1 | 1.05 | 2.0% | 1.28 | 0.0 | 5.0 | i
Cc1cc(C)c(S(=O)(=O)Nc2ccc(OCC(=O)O)cc2)c(C)c1 | 1.08 | 1.0% | 1.09 | 0.0 | 0.0 | i
Cc1cccc(-n2ncc(C#N)c2N)c1 | 1 | 2.0% | 1.01 | 4.0 | 8.0 | i
Cc1cccc(C)c1NC(=O)C(c1cccs1)N(Cc1ccco1)C(=O)Cn1nnc2ccccc21 (stereo not given) | 0.99 | 2.0% | 1.12 | 6.0 | 0.0 | i
CCn1c2ccccc2c2cc(NC(=O)N3CCOCC3)ccc21 | 1.07 | 10.0% | 2.08* | 8.0 | 9.0 | i
COc1ccc(C)cc1NC(=O)c1cc2c(C)nc3ccccc3c2o1 | 1.06 | 7.0% | 4.99* | 6.0 | 8.0 | /
O=c1c2sc3nc(N4CCOCC4)c4c(c3c2ncn1Cc1ccco1)CCCC4 | 1 | 3.0% | 1.18 | 8.0 | 0.0 | i
COC(=O)C1=CNC=C(C(=O)OC)C1c1ccccc1Cl | 1.04 | 0.0% | 3.63* | 0.0 | 0.0 | /
O=c1c2ccccc2nc2n1CCCCN2 | 1.07 | 6.0% | 3.83* | 9.0 | 3.0 | /
CCn1cc(C(=O)NCCc2ccccc2)c(=O)c2cc(F)c(N3CCN(C)CC3)cc21 | 1.04 | 4.0% | 1.56 | 4.0 | 0.0 | i
Cc1nc2ccc(C(C(F)(F)F)(C(F)(F)F)C(F)(F)F)cc2[nH]1 | 1.03 | 7.0% | 1.07 | 10.0 | 6.0 | i
CCN1CCN(C(=O)c2cc3c(-c4ccc(Cl)cc4)nn(C)c3s2)CC1 | 1.05 | 8.0% | 1.83 | 0.0 | 0.0 | i
Cc1ccc2c(c1)nc(NCCO)n2C | 1.03 | 10.0% | 2.08* | 13.0 | 4.0 | i
COc1ccc(-c2nc(C#N)c(NCCCN3CCOCC3)o2)cc1 | 1.12 | 2.0% | 2.11* | 0.0 | 4.0 | /
O=C(c1cc2c(=O)oc3ccccc3c2s1)N1CCN(c2ccccn2)CC1 | 1.13 | 3.0% | 0.94 | 0.0 | 10.0 | i
Cc1csc2ncc(C(=O)NC(C)c3ccccc3)c(=O)n12 (stereo not given) | 1.21 | 6.0% | 2.13* | 4.0 | 8.0 | /
C=CCn1c(=N)c(C(=O)OCC)cc2c(=O)n3cc(C)ccc3nc21 | 1.03 | 3.0% | 2.06* | 0.0 | 5.0 | /
CCn1c(=NC(=O)CSC(C)=O)sc2ccccc21 | 1.12 | 4.0% | 1.07 | 9.0 | 4.0 | i
CC(C)CCNC(=O)Cn1cc2c(n1)CCCCC2 | 1 | 11.0% | 1.04 | 21.0 | 11.0 | i
CCOc1ccc(-c2nc(C#N)c(N3CCN(Cc4ccccc4)CC3)o2)cc1 | 1.06 | 6.0% | 1.78 | 7.0 | 9.0 | i
COc1ccc2[nH]c(=O)c(CN(CCO)S(=O)(=O)c3ccc4c(c3)OCCO4)cc2c1 | 0.99 | 4.0% | 2.08* | 1.0 | 10.0 | i
Cc1ccc2nc3c(cc(C(N)=S)c(=N)n3CCCOC(C)C)c(=O)n2c1 | 1.05 | 8.0% | 1.51 | 10.0 | 11.0 | i
COC(=O)c1cc(OC)c(OC)cc1NC(=O)Nc1ccccc1OC | 1.04 | 14.0% | 2.06* | 13.0 | 15.0 | /
CCn1c2ccccc2c2nnc(SCC(=O)Nc3cc(C)on3)nc21 | 1.05 | 8.0% | 0.97 | 19.0 | 5.0 | i
CC(=O)Nc1cccc(NC(=O)c2oc3ccccc3c2C)c1 | 1.03 | 1.0% | 1.06 | 0.0 | 11.0 | i
O=C(CCn1c(=S)[nH]c2ccccc2c1=O)N1CCOCC1 | 1.07 | 3.0% | 1.05 | 1.0 | 8.0 | i
N#Cc1c(N2CCCC2)nc(N)c2c(N)nc(N3CCCC3)cc12 | 0.97 | 2.0% | 2.51* | 5.0 | 3.0 | /
COC(=O)c1[nH]c2ccc(Cl)cc2c1NC(=O)CCN1CCN(C2CCCCC2)CC1 | 1.06 | 3.0% | 1.93 | 0.0 | 4.0 | i
